Assay outcomes: PubChem, National Center for Advancing Translational Sciences (NCATS)
Sampled rows, rich in hits. Any-hit rate of the full collection: about 12%.
JMJD2A Tudor = blocks the human JMJD2A Tudor domain; O75164; AlphaScreen JMJD2A-Tudor / H3K4me3 peptide binding; Potency, µM (top dose mostly 114 µM), most hits filed as inhibitors; hit rate 4.4% among 390,000; note: nearly all actives have a fitted effect of over 50% in size
Target sequence (O75164 whole entry, looked up, the tested form may be a part): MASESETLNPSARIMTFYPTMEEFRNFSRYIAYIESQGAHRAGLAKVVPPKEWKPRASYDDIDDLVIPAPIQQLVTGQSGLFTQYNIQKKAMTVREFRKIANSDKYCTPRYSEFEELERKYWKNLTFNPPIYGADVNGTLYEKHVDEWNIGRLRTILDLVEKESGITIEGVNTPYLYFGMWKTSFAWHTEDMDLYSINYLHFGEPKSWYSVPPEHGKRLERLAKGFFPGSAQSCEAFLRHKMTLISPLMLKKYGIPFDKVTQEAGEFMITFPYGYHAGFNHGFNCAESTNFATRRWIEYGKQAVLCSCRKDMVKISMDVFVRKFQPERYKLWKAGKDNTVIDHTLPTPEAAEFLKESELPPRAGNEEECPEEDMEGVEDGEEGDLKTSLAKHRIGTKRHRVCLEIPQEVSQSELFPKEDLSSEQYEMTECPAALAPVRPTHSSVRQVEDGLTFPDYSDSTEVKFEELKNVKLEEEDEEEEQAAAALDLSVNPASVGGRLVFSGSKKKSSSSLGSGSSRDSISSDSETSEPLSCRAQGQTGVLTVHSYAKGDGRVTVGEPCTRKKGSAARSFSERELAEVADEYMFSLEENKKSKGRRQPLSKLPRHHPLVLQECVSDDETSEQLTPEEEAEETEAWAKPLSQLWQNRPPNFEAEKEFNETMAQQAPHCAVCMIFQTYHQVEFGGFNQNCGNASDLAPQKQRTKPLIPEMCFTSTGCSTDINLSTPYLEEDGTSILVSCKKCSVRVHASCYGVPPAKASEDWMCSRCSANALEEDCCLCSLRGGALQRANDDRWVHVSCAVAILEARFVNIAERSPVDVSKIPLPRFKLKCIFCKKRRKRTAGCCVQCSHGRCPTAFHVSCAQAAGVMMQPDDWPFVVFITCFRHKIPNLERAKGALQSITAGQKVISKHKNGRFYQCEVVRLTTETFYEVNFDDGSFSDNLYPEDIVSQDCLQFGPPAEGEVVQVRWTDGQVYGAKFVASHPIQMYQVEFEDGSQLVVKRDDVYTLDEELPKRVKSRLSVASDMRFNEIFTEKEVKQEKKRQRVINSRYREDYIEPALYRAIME
HP1b binding inh = HP1-beta chromodomain-methylated histone interaction inhibition | P83916 | AlphaScreen HP1-beta / biotin-H3K9me3 peptide binding | Potency, µM (doses to about 114 µM), hits mostly inhibitors | hit rate 0.56% among 390,000 | AID 540317; note: nearly all actives have a fitted effect of over 70% in size
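HP1-beta protein (50 nM final) preincubated 30 min at room temperature with biotinylated H3(1-18)K9me3 peptide (50 nM) in PBS pH 7.4, 0.01% Tween-20, then compound added for 30 min. AlphaScreen streptavidin donor/nickel chelate acceptor beads (10 ug/mL final), 30 min dark, luminescence read.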
G9a inh = inhibitors of human histone lysine methyltransferase G9a | hit rate 8.8% among 350,000 | G9a H3K9 monomethylation, AlphaScreen, 2 h | Potency, µM (top dose mostly 102 µM), actives largely listed as inhibitors | AID 504332; note: nearly all actives have a fitted effect of over 75% in size
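G9a (20 nM) was preincubated 15 min with compound, then reacted 2 h at room temperature with 500 nM biotin-H3K9 peptide and 20 µM SAM. Monomethyl-H3K9 detected by AlphaScreen using anti-H3K9me1 antibody.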
BAZ2B block = BAZ2B (human) inhibition; Q9UIF8; hit rate 4.4% among 360,000; AID 504333; AlphaScreen BAZ2B-H3K14Ac peptide displacement; Potency, µM (titrated, usually from 114 µM), actives largely listed as inhibitors; note: nearly all actives have a fitted effect of over 60% in size
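BAZ2B (50 nM) with biotin-H3(5-23)K14Ac peptide (50 nM) in PBS pH 7.4, 0.01% Tween-20, preformed 30 min, then compound 30 min at room temperature; top concentration 110uM. AlphaScreen streptavidin donor/nickel chelate acceptor beads (10 ug/mL final), 20 min dark, signal read.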
Sfp inh = Sfp phosphopantetheinyl transferase inhibition | Q9F4F7 | Biochemical Sfp PPTase activity, qHTS | Potency, µM, usual class: inhibitors | hit rate 3.5% among 310,000 | AID 1490;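 note: the enzyme is Sfp with the accession as filed and its product quenches rhodamine fluorescence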
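Fluorescence-quenching assay with 15 nM Sfp, 5 uM rhodamine-CoA and 12.5 uM BHQ-2-labelled ybbR peptide in pH 7.6 Hepes/MgCl2 buffer. Enzyme was pre-incubated with compound for 15 min at room temperature. Rate was taken from the 30-min fluorescence change (525/598 nm).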
Each line names hits and unclear results; the compound was inactive in the other large screens; ! = not active in a repeat. Calls come from the whole dose curve; as a rule, active = well fitted curve in the direction sought with a large enough effect; inconclusive = small, poorly fitted or top-dose-only effect, or another doubt; inactive = no such curve, though single readings can be large; an effect the other way counts as inactive or inconclusive.

COc1ccc(S(=O)(=O)N2CCC(NC(=O)c3cccc(F)c3)CC2)cc1	none
O=C(C1CC(=O)N(c2ccc3c(c2)OCCO3)C1)N1CCN(c2ccccc2)CC1 (centres undefined)	JMJD2A Tudor inconclusive, G9a inh inconclusive, BAZ2B block 50µM
O=C(c1cccc(Cl)c1)N1CCC2CC1c1cc(-c3ccc(F)cc3)ccc12 (centres undefined)	none (no result: G9a inh, BAZ2B block, Sfp inh)
Cc1cc(C)n2nc(CC(=O)NNC(=O)COc3ccccc3)nc2n1	G9a inh 25.1µM
Cc1ccc2cc(C#N)c(NCCCNC(=O)C3CCCO3)nc2c1 (centres undefined)	G9a inh inconclusive, Sfp inh 79µM
O=C(CSc1nc2c([nH]c3ccccc32)c(=O)n1-c1ccccc1)N1CCCCCC1	none (no result: Sfp inh)
COc1ccc(NS(=O)(=O)c2ccc(-c3n[nH]c(=S)n3Cc3ccccc3)cc2)cc1	JMJD2A Tudor 25µM, G9a inh 4µM
Cc1ccc2nc(N3CCN(C=O)CC3)nc(-c3ccccc3)c2c1	none
Cc1ccccc1OCC(=O)OCc1cc(=O)n2nc(C3CC3)sc2n1	none (no result: Sfp inh)
Cn1c(C(=O)NCc2ccc(Cl)cc2)cc2c(=O)n(C)c3ccccc3c21	none (no result: Sfp inh)
Cc1ccc(CNC(=O)c2cc(-c3ccccc3)nn2Cc2cc(C)no2)cc1	none (no result: Sfp inh)
COc1ccc(-n2cc(CNCc3cnc4ccccn34)c(-c3cccc(F)c3)n2)cc1	BAZ2B block 44.7µM, Sfp inh inconclusive (no result: G9a inh)
O=C(NCCc1ccccc1)C(=O)NCC1OCCCN1S(=O)(=O)c1ccc(F)cc1 (centres undefined)	none
COc1ccccc1NS(=O)(=O)c1cc(NC(=O)Nc2ccccc2)ccc1N1CCCCC1	HP1b binding inh inconclusive, G9a inh 10µM, Sfp inh inconclusive
COc1ccc(OC)c(C(=O)CSc2nnc(Cc3cccs3)n2C)c1	Sfp inh 45µM
O=C(c1cccc2nc3ccccc3nc12)N1CCOCC1	JMJD2A Tudor 79µM
COc1ccccc1NS(=O)(=O)c1cccc(C(=O)NN=C2CCCC2)c1	none
CSc1nnc(-c2cccc(NC(=O)c3ccccc3)c2)n1C	G9a inh 50.1µM
COc1ccc(OCc2ccc(-c3nc(C#N)c(NCc4ccc(F)cc4)o3)o2)cc1	JMJD2A Tudor inconclusive, G9a inh 4µM, BAZ2B block inconclusive (no result: Sfp inh)
CCOC(=O)C1=C(C)N=c2s/c(=C/c3cccc([N+](=O)[O-])c3O)c(=O)n2C1c1cc(OC)c(OC)c(OC)c1 (centres undefined)	JMJD2A Tudor 14.1µM, HP1b binding inh 15.8µM, G9a inh 2.24µM, BAZ2B block 7.94µM, Sfp inh 56.2µM
CCOC(=O)c1cccc(NC(=O)c2ccc3c(c2)C(=O)N(CC2CCCO2)C3=O)c1 (centres undefined)	none
COc1ccc(CNC(=O)CN2C(=O)CC(c3ccc(C)c(C)c3)=Nc3ccccc32)cc1	none (no result: Sfp inh)
O=[N+]([O-])c1ccc(/C=C/c2ccncc2)cc1	none
CCOC(=O)c1ccc(N2C(=O)CC(Sc3nnc(C)s3)C2=O)cc1 (centres undefined)	JMJD2A Tudor 50µM, G9a inh 10µM, Sfp inh 45µM
Cc1cccn2c(=O)c3cc(S(=O)(=O)c4ccccc4)c(=N)n(Cc4ccco4)c3nc12	Sfp inh 56µM
Cc1cc(NC(=O)C2CC(c3cccc(Br)c3)=NO2)no1 (centres undefined)	none
CCOC(=O)C1=NOC2COC3(CCN(c4ncccn4)CC3)OCC12 (centres undefined)	none
CCOc1ccc2c(ccc(/C=C/c3cc(C)c4cccnc4c3O)[n+]2C)c1	JMJD2A Tudor 10µM, HP1b binding inh inconclusive (no result: G9a inh, BAZ2B block, Sfp inh)
O=C(Nc1ccc(C(F)(F)F)cc1)c1cc(-c2cccnc2)nc2ccc(Br)cc12	none
Cc1ccc(-n2c(SCC(=O)NCC3CCCO3)nc3ccccc3c2=O)cc1 (centres undefined)	none (no result: G9a inh, BAZ2B block, Sfp inh)
COc1ccccc1/C=C/CN1CCCCC1	JMJD2A Tudor 1.41µM, HP1b binding inh inconclusive, G9a inh 28.2µM, BAZ2B block 79.4µM
COc1cc(C2C3CN(C)CC=C3C(C#N)=C(N)C2(C#N)C#N)ccc1OC(C)C (centres undefined)	G9a inh inconclusive
CCOC(=O)c1c2n(c3c(NCc4ccccc4)ncnc13)CCCC2	JMJD2A Tudor inconclusive, BAZ2B block inconclusive
O=C(CNS(=O)(=O)/C=C/c1ccccc1)OCC(=O)N1CCC(Cc2ccccc2)CC1	none
C=CCn1c(SCC(=O)Nc2c(C)n(C)n(-c3ccccc3)c2=O)nc2scc(-c3ccccc3)c2c1=O	none
COc1ccccc1Sc1nc(-c2ccccn2)ncc1OC	JMJD2A Tudor 89µM, G9a inh inconclusive, BAZ2B block 22µM
O=C(O)/C=C/C(=O)Nc1ccc(Cc2ccc(NC(=O)/C=C/C(=O)O)cc2)cc1	G9a inh 44.7µM
COc1ccc(C2c3c(nc(CCc4ccccc4)[nH]c3=O)Oc3ccc4ccccc4c32)cc1OC (centres undefined)	none (no result: HP1b binding inh, G9a inh, BAZ2B block, Sfp inh)
O=C(O)CCc1n[nH]c(=S)[nH]c1=O	Sfp inh 56.2µM
COC(=O)Cc1c(C)c2c(OCc3nn[nH]n3)cc(C)cc2oc1=O	G9a inh 44.7µM
Cc1ccc(/C=N/n2c(-c3ccco3)n[nH]c2=S)s1	JMJD2A Tudor 20µM, G9a inh 1.3µM, Sfp inh inconclusive
COc1cc(/C=C2\SC(=S)N(NC(=O)c3cccnc3)C2=O)ccc1O	G9a inh inconclusive, BAZ2B block 45µM
COc1cc(S(=O)(=O)Nc2ccccc2N2CCCCC2)ccc1NC(C)=O	none (no result: Sfp inh)
COc1ccc(C2C(C(=O)c3ccco3)=C(O)C(=O)N2CCN2CCOCC2)cc1 (centres undefined)	JMJD2A Tudor inconclusive, G9a inh 50.1µM
CS/C(N)=N/N=C/c1cc(Br)cc(Br)c1O	BAZ2B block 13µM
COc1ccc2c(c1)c(C(O)CN1CCN(Cc3ccc4c(c3)OCO4)CC1)c(C)n2C (centres undefined)	JMJD2A Tudor 56µM, HP1b binding inh inconclusive, G9a inh 50µM, BAZ2B block inconclusive
C=CCOc1ccc(C2NC(=S)NC(C)=C2C(=O)c2ccccc2)cc1OC (centres undefined)	G9a inh 40µM
CSc1nc2ccc(NC(=O)c3ccc(=O)[nH]c3)cc2s1	G9a inh 50.1µM
CC(C)(C)OC(=O)NC(CO)c1cn([C@@H](Cc2cc3ccccc3[nH]2)C(=O)N2CCN(C(=O)OC(C)(C)C)CC2)nn1 (some centres undefined)	none
Oc1ccccc1/C=N/Nc1nn[nH]n1	JMJD2A Tudor 56µM, G9a inh 40µM, BAZ2B block 45µM
COc1ccc(OCC(=O)NCCCNC(=O)COc2ccc(OC)cc2)cc1	G9a inh inconclusive (no result: Sfp inh)
Cc1ccccc1S(=O)(=O)Cc1ccc(C(=O)NC2CC2)o1	JMJD2A Tudor 50.1µM
CC1(c2ccc([N+](=O)[O-])c(CS(=O)(=O)c3ccccc3)c2)OCCO1	none
Cn1c(=O)c2c(nc(Cc3ccccc3)n2C)n(C)c1=O	none
